# NPSR antagonist: blocks cAMP signaling of the human neuropeptide S receptor | CHO-NPSR cells, cAMP TR-FRET, antagonist mode | 220,000 compounds, 1% hits | Potency, µM (titrated, usually from 38.3 µM), for inactives: at the highest dose activity change, negative = inhibition, usual class: inhibitors | Q6W5P4; further: on the % scale 0 is the no-effect control and ±100 the full control effect; nearly all actives have a fitted effect of over 50% in size
# Tb PFK inh-1: inhibitors of T. brucei phosphofructokinase; 330,000 compounds, 0.17% hits; O15648; Potency, µM (doses to about 57.5 µM), for inactives: at the top dose activity, negative = inhibition, actives largely listed as inhibitors; T. brucei PFK, ADP-Glo luminescence;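 further: 0% = uninhibited 1x PFK enzyme wells and -100% = no-enzyme wells; nearly all actives have a fitted effect of over 60% in size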
# Target sequence (O15648 whole entry, looked up): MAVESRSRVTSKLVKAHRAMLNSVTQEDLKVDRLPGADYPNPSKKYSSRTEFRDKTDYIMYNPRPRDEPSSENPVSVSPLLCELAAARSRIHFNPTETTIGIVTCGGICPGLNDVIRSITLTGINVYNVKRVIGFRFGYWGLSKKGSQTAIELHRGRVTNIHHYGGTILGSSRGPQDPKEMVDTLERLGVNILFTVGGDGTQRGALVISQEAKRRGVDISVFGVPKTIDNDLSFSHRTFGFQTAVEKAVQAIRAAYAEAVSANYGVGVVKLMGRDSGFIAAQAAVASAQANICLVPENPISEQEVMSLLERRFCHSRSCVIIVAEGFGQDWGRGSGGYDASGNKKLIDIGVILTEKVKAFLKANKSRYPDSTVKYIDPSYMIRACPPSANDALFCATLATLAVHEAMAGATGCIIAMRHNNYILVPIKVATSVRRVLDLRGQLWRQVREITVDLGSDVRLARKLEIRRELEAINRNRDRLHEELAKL
#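 Compounds were pin-transferred as a titration series up to 57 uM into substrate buffer (0.5 mM F6P, 0.1 mM ATP, pH 8.0), then 1.25 nM PFK was added and reactions ran 45 min before ADP-Glo detection.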
# IMPase Li inh: membrane-permeable IMPase blocker, potentiated with lithium. CHO-M1 cells, IP1 TR-FRET (IP-One), carbachol + lithium. Potency, µM (top dose mostly 59.4 µM), inactives show top-dose activity, negative = IMPase inhibition, hits mostly inhibitors. 210,000 compounds, 0.35% hits. AID 1457;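 further: IP1 builds up when IMPase is blocked and the TR-FRET signal falls; plate controls were basal vehicle for no effect and high inhibitor control for full effect; nearly all actives have a fitted effect of over 50% in size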
#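 CHO-M1, 2000 cells/well, 16–30 h culture; cpd + low Li+, 30 min 37C; lysis with d2-IP1/Eu-anti-IP1 Ab, 10 min RT; TR-FRET 665/620 ratio and 620 channel; AC50 via Hill.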
# MBNL1 CUG block: MBNL1-poly(CUG) RNA binding inhibition | Q9NR56 | TR-FRET MBNL1-His/biotin-(CUG)12 binding, 665/545 ratio | Potency, µM (highest dose often 57.5 µM), inactives show at the top dose activity change, negative = inhibition, hits mostly inhibitors | 280,000 compounds, 0.036% hits | AID 2675; active means well fitted inhibition curve with a large enough effect in the signal ratio, with a control signal flat, not every such curve was filed as active; inconclusive means small, poorly fitted or top-dose-only effect, or effect the other way, or a change in a side signal; inactive means no such curve, though single readings can be large or run the other way; the % refers to the signal ratio; further: on the % scale 0 is the no-effect control and ±100 the full control effect
#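 Inhibition of protein-RNA binding appears as loss of TR-FRET between terbium anti-His antibody on MBNL1-His and streptavidin-XL665 on biotin-(CUG)12. Activity is normalized to buffer-only and uninhibited-complex controls.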
# GoLoco inh red: RGS12 GoLoco-Gai1 interaction inhibition | P63096 | Gai1:RGS12 GoLoco peptide FP, rhodamine, 10 min | Potency, µM (top dose mostly 61.6 µM), inactives show top-dose activity, negative = inhibition, usual class: inhibitors | 230,000 compounds, 0.44% hits; active means well fitted inhibition curve with a large enough effect, not every such curve was filed as active; inactive means no such curve, though single readings can be large or run the other way; further: on the % scale 0 is the no-effect control and ±100 the full control effect; nearly all actives have a fitted effect of over 30% in size
# Tb PFK KinaseGlo: orthogonal confirmation of T. brucei phosphofructokinase inhibitors. shares compounds with Tb PFK inh-1. Tb PFK enzyme, ATP depletion, Kinase-Glo Plus luminescence. Potency, µM (top dose mostly 57.5 µM), for inactives: at the highest dose inhibition. 1,100 compounds, 47% hits; calls by dose curve; further: nearly all actives have a fitted effect of over 60% in size
# Tb PFK inh-2: T. brucei PFK enzyme inhibition, hit validation | 1,100 compounds, 41% hits | purified T. brucei PFK, ADP-Glo luminescence, 45 min | Potency, µM (highest dose often 57.5 µM), for the others: at the top dose activity change, negative = inhibition, actives largely listed as inhibitors | shares compounds with Tb PFK inh-1;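 further: plate controls were full PFK enzyme control for no effect and no enzyme control for full effect; nearly all actives have a fitted effect of over 60% in size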
# Active calls of the source: *; ? = inconclusive; . = no result shown; [ ] = another dose, or the depositor's remark. The full list was thinned out, with hits kept by preference. Unless noted, the call rests on the fitted dose curve; in most records, active means well fitted curve in the direction sought with a large enough effect; inconclusive means small, poorly fitted or top-dose-only effect, or another doubt; inactive means no such curve, though single readings can be large; an effect the other way counts as inactive or inconclusive. Potency means the concentration at half of the fitted maximal effect.
SMILES,NPSR antagonist,Tb PFK inh-1,IMPase Li inh,MBNL1 CUG block,GoLoco inh red,Tb PFK KinaseGlo,Tb PFK inh-2
Cc1ccc(/C=C2/C(=O)NC(=O)N(CCc3ccc(F)cc3)C2=O)o1,?,1%,-3%[38.3 µM],2%,284%,.,.
FC(Cl)(Cl)Cl,.,.,5%,.,-64%,.,.
CCN1CCN(C(=O)COc2ccc(S(=O)(=O)N3CCOCC3)cc2C)CC1,.,5%,.,-4%,.,.,.
Cc1ccc(-c2cc(C(=O)Nc3nccs3)c3ccccc3n2)o1,0%,30µM*,-9%,22%,10%,21µM*,?
O=S(=O)(Nc1ccc(Cl)cc1)c1ccc(N2CCOCC2)c(NC(=S)NCCN2CCOCC2)c1,-10%,?,7%,-5%,-6%,7.6µM*,13µM*
C=CC(C)=O,.,.,0%,.,14%,.,.
COc1ccc(-c2cc(=O)c3c(OC)c(OC)c(OC)cc3o2)cc1,-6%,-4%,13%,-23%,7%,.,.
COC(=O)CSc1nc2sc3c(c2c(=O)n1C1CCCCC1)CCN(C)C3,-29%[46.1 µM],-11%,20%[38.3 µM],?,121%,.,.
Cc1ccc(-c2n[nH]c(=S)n2-c2ccccc2)cc1,2%[46.1 µM],-11%,0%,129%,0%,.,.
CN1CN(c2cccc([N+](=O)[O-])c2)CN=C1N[N+](=O)[O-],15%,27µM*,2%,?,9%,?,?
Cc1cc(O)ccc1Cl,.,.,-14%,.,-3%,.,.
C[C@@H]1O[C@H](O[C@@H]2C[C@@H](O)[C@]3(CO)[C@H]4[C@H](O)C[C@]5(C)[C@@H](C6=CC(=O)OC6)CC[C@@]5(O)[C@@H]4CC[C@]3(O)C2)[C@@H](O)[C@H](O)[C@H]1O,.,.,.,.,3%,.,.
CC1(C)CC(=O)C(C(C2=C(O)CC(C)(C)CC2=O)c2cccs2)C(=O)C1 (centres undefined),-7%[46.1 µM],?,.,-15%,.,29%,?
O=S(=O)(O)F,.,.,-2%,.,-34%,.,.
CC(C)c1c(Cl)c(O)c(-c2ccccc2)c(=O)n1-c1ccc(F)cc1,-11%,?,-7%,?,-3%,?,?
O=C(CCCn1c(SCC(=O)c2ccc(O)c(O)c2)nc2ccccc2c1=O)NCC1CCCO1 (centres undefined),?,?,-11%[38.3 µM],-7%,-15%,?,?
CCC[N+]12CCC(CC1)C(=C(c1ccccc1)c1ccccc1)C2,25%,-1%,21%,-2%,7%,.,.
CC(O)CCl (centres undefined),.,.,7%,.,0%,.,.
COc1cc(/C=C/c2ccc3cccc([N+](=O)[O-])c3n2)ccc1OCC(=O)O,0%,?,0%,?,8%,-24%,26%
C[C@@]12CC(c3ccoc3)OC(=O)C1CC[C@@]1(C)C2C2C=C[C@@]1(O)C(=O)O2 (some centres undefined),.,.,1%,.,3%,.,.
C=CCN1CCc2cccc3c2[C@H]1Cc1ccc(O)c(O)c1-3,.,?,.,-4%,.,6µM*,6µM*
O=C1CCCC2[C@@H]3CCCN4CCC[C@@H](CN12)C34 (some centres undefined),.,.,7%,.,8%,.,.
Cc1cc(-c2nc3c4c5c(sc4[nH]c(=O)n3n2)CCC5)c(C)o1,-16%[46.1 µM],?,1%,1%,13%,16%,-9%
C[C@@]12C=CC(=O)C=C1CCC1C2CC[C@]2(C)C(=O)CCC12 (some centres undefined),.,.,6%,.,2%,.,.
COc1ccc(CNC(=O)N2CCN(c3cccc(Cl)c3)CC2)cc1OC,.,27µM*,.,-1%,.,12µM*,24µM*
SMILES,NPSR antagonist,Tb PFK inh-1,IMPase Li inh,MBNL1 CUG block,GoLoco inh red,Tb PFK KinaseGlo,Tb PFK inh-2
CN(C)C1(CNC(=O)c2ccc(NS(=O)(=O)c3ccc(Cl)c(Cl)c3)cc2)CCCCC1,.,-1%,.,.,.,.,.
COc1ccc(Cl)cc1C(=O)NNC(=O)COC(=O)CCN=C1NS(=O)(=O)c2ccccc21,.,?,.,.,.,-28%,?
CCNS(=O)(=O)c1ccc(NC(=O)Cn2cc([N+](=O)[O-])cn2)cc1,4%,12µM*,4%,7%,6%,12µM*,?
COc1cc2c3cc1Oc1c(O)c(OC)cc4c1[C@@H](Cc1ccc(cc1)Oc1cc(ccc1O)C[C@H]3N(C)CC2)N(C)CC4,.,.,14%,.,7%[14.2 µM],.,.
CCc1nnc(NC(=O)C(=O)NCCOC(=O)c2ccccc2Cl)s1,-10%[46.1 µM],?,-6%[38.3 µM],-6%,-10%,-29%,?
NC(=O)CI,-10%[46.1 µM],.,4%,.,-82%,.,.
CN1CCc2nc3ccc(F)cc3c(C(N)=O)c2C1,-7%[46.1 µM],1%,-2%[38.3 µM],-3%,-4%,.,.
Clc1ccc(Cn2ncc3c(N4CCCC4)ncnc32)cc1,-15%[46.1 µM],?,39%[38.3 µM],-3%,-7%,?,?
O=[N+]([O-])c1ccc(N/N=C/c2ccc(O)c(O)c2O)c(S(=O)(=O)N2CCOCC2)c1,-35%,?,17%,?,88%,?,?
Cc1ccc(-c2csc3n[nH]c(=S)n23)cc1,-24%[46.1 µM],?,-14%[38.3 µM],10%,4%,0.3µM*,0.43µM*
O=c1cccc2n1CC1CC2CN(CCO)C1 (centres undefined),.,.,6%,.,0%,.,.
O=C(O)CCC(=O)Nc1ccc(SSc2ccc(NC(=O)CCC(=O)O)cc2)cc1,.,?,.,-3%,.,8.5µM*,17µM*
CCN1C(=O)N/C(=C/c2ccc(C)o2)C1=O,-23%,13µM*,4%,16%,-12%,?,?
CC(C)N(C(=O)CSc1nnc(CNc2ccc(F)cc2)o1)C(C)C,-5%[46.1 µM],17µM*,-1%,-11%,-10%,?,?
O=C(NCc1ccc(Cl)c(Cl)c1)c1ccco1,12%[46.1 µM],9.5µM*,-1%,?,-3%,6µM*,12µM*
O=C(Nc1ccc2ccccc2c1)c1ccccc1O,.,?,.,-3%,.,-33%,?
O=C(OCC(=O)N1CCN(c2ccccc2)CC1)c1cnc(Cl)c(Cl)c1,-18%,-11%,11%,57%,-4%,.,.
Oc1ccc2c3c1O[C@H]1c4[nH]c5c(c4C[C@@]4(O)[C@@H](C2)N(CC2CC2)CC[C@]314)C[C@]1(O)[C@H]2Cc3ccc(O)c4c3[C@@]1(CCN2CC1CC1)[C@@H]5O4,.,.,20%,.,-8%,.,.
CC(C)n1ncc2c(C(=O)Nc3ccc(S(N)(=O)=O)cc3)cc(C3CC3)nc21,.,?,.,.,.,-33%,?
O=C(Nc1ncc(Cc2cccc(Cl)c2)s1)C1CCCO1 (centres undefined),-13%[46.1 µM],?,10%[38.3 µM],-16%,8%,17µM*,?
CCC(=O)c1cn(Cc2ccc(C#N)cc2)c2ccccc12,-27%[46.1 µM],-2%,29%[38.3 µM],-9%,-15%,.,.
O=C1CC(N2CCN(c3ccc(Cl)c(Cl)c3)CC2)C(=O)N1 (centres undefined),19%[46.1 µM],6µM*,0%,-14%,0%,?,?
CC(=O)NNc1ccccc1,.,.,21%,.,-33%,.,.
CC(=O)NCCc1c[nH]c2ccccc12,4%[46.1 µM],-1%,-6%,-7%,16%,.,.
CCNCC,.,.,-1%,.,9%,.,.

# Assay outcomes deposited in PubChem BioAssay by National Center for Advancing Translational Sciences (NCATS).
